High-throughput results (PubChem)
A selection: hits, their analogues and other compounds. The true share with any hit is near 11%.
Tau FP inhib: qHTS for Inhibitors of Tau Fibril Formation, Fluorescence Polarization; Microtubule-associated protein tau (Homo sapiens), P10636; K18 P301L tau heparin fibrillization, Alexa594 FP, 6 h; Potency, µM (top dose mostly 57.7 µM), actives largely listed as inhibitors; hit rate 0.39% among 280,000; AID 1468, 2008; note: nearly all actives have a fitted effect of over 55% in size
Target sequence (P10636 561-689 P618L limits assumed): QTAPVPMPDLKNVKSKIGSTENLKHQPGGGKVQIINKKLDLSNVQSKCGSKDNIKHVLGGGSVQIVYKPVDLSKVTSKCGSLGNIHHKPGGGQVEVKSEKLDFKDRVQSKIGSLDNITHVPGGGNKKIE
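Compound effects on tau fibrillization are measured by Alexa 594 fluorescence polarization (ex 555, em 632 nm). K18 P301L tau is used at 15 uM with 0.24 uM labeled tracer, and 20 uM heparin induces aggregation over 6 hr at 37 C.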
Sfp PPTase inh: qHTS Assay for Inhibitors of Bacillus subtilis Sfp phosphopantetheinyl transferase (PPTase); hit rate 3.5% among 310,000; Biochemical Sfp PPTase activity, qHTS; Potency, µM, hits mostly inhibitors;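 note: the enzyme is Sfp with the accession as filed and its product quenches rhodamine fluorescence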
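Reaction rates are the 30-min fluorescence difference (ex 525, em 598 nm) in wells containing 15 nM Sfp, 5 uM rhodamine-CoA and 12.5 uM BHQ-2-YbbR at pH 7.6 with 10 mM MgCl2.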
G9a inh: qHTS Assay for Inhibitors of Histone Lysine Methyltransferase G9a. G9a H3K9 monomethylation, AlphaScreen, 2 h. Potency, µM (top dose mostly 102 µM), actives largely listed as inhibitors. hit rate 8.8% among 350,000. AID 504332, 2011; note: nearly all actives have a fitted effect of over 75% in size
Target sequence (Q96KQ7 913-1193 limits assumed): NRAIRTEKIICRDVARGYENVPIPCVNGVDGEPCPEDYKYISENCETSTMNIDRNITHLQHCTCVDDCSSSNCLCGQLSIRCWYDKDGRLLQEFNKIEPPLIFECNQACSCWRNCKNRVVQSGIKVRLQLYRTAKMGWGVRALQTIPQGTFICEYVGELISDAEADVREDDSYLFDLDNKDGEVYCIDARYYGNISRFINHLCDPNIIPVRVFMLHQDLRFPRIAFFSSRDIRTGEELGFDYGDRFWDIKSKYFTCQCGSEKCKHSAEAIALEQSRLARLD
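Compounds were preincubated with 20 nM G9a for 15 min, after which biotinylated H3K9 peptide (500 nM) and SAM (20 uM) started a 2 h room-temperature reaction. Monomethylated product was quantified by antibody-based AlphaScreen chemiluminescence.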
Tau ThT inhib: qHTS for Inhibitors of Tau Fibril Formation, Thioflavin T Binding; hit rate 2.1% among 270,000; Microtubule-associated protein tau (Homo sapiens), P10636; recombinant tau K18 P301L, heparin-induced fibrillization, ThT fluorescence; Potency, µM (highest dose often 57.4 µM), usual class: inhibitors; AID 1460, 2008; note: nearly all actives have a fitted effect of over 55% in size
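In this qHTS, human K18 P301L tau is incubated with compound and heparin for 6 hr at 37 C, and Thioflavin T fluorescence then reports fibril load.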
Tau fluor cs: Counterscreen qHTS for Inhibitors of Tau Fibril Formation, Fluorescence Polarization. tau K18 P301L Alexa594 fluorescence, heparin fibrillization. Potency, µM (top dose mostly 57.7 µM). hit rate 0.93% among 280,000; note: nearly all actives have a fitted effect of over 55% in size
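Human tau K18 P301L (15 uM unlabeled, 0.24 uM Alexa 594-labeled) in 100 mM sodium acetate pH 7 with 20 uM heparin, 6 hr at 37 C. ThT 30 uM added, 1 hr ambient; Alexa 594 FP and total fluorescence read at 555/632 nm.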
FBPA coupling cs: qHTS Assay for Inhibitors of Fructose-1,6-bisphosphate Aldolase from Giardia Lamblia: Coupling assay counterscreen; coupling enzyme system counterscreen, AmpLite Red fluorescence; activity change, negative = inhibition, % at 58.2 µM, hits read low; hit rate 0.67% among 290,000; in the data active = activity change below about -30%
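Final compound at 57.5 uM, incubated 10 min at RT with coupling enzyme reagent (glyceraldehyde-3-phosphate), then 20 min with substrate and AmpLite Red detection. Fluorescence read at 525/598 nm; tests interference with the coupling assay, not aldolase inhibition.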
Numbers stand for hits; - = inactive; ? = inconclusive; . = no result given; [ ] = dose if it differs, or a comment. Unless noted, calls come from the whole dose curve; as a rule, active = well fitted curve in the direction sought with a large enough effect; inconclusive = small, poorly fitted or top-dose-only effect, or another doubt; inactive = no such curve, though single readings can be large; an effect the other way counts as inactive or inconclusive.

SMILES	Tau FP inhib	Sfp PPTase inh	G9a inh	Tau ThT inhib	Tau fluor cs	FBPA coupling cs
CCOC(=O)C(NC(=O)Nc1ccc(O)cc1)(c1ccccc1)C(F)(F)F (centres undefined)	?	-	-	?	-	-39
CSc1ccccc1NC(=O)c1cc(-c2cccnc2)nc2ccc(Br)cc12	-	44.7µM	-[12.7 µM]	-	-	-
Cc1onc(-c2c(F)cccc2Cl)c1C(=O)O/N=C(\N)c1ccc([N+](=O)[O-])o1	-	-	39.8µM	-	-	-
Cc1cc(CN2CCN(CC(=O)Nc3cc(C(F)(F)F)ccc3-n3cncn3)CC2)no1	.	.	-[12.7 µM]	.	.	.
CC(C)Cn1c(=O)c2ccccc2n2c(CCC(=O)N3CCN(c4ccccc4F)CC3)nnc12	-	.	-	?	-	.
Oc1c(C(c2ccccc2F)N2CCCC2)sc2nc(-c3ccco3)nn12 (centres undefined)	-	.	-	-	-	.
CC1=C(C(=O)Nc2ccccc2)C2(CCCCC2)C(C#N)=C(S)N1	-	32µM	7.9µM	?	-	-
COc1cc(OC)c(Nc2c3c(nc4nc(-c5cccs5)nn24)CCCC3)cc1Cl	-	.	-	-	-	.
CCC(C)NS(=O)(=O)c1ccc(NS(=O)(=O)c2ccccc2[N+](=O)[O-])cc1 (centres undefined)	-	-	-[0.501 µM]	-	-	-
O=C(NCc1ccccn1)c1ccc(NS(=O)(=O)c2cccc(Cl)c2)cc1	.	-	.	.	.	.
COc1ccccc1N1CCN(S(=O)(=O)c2c(C)nc3sc(C)c(C)n3c2=O)CC1	-	.	-	-	-	.
O=[N+]([O-])c1cccc(/C=C/c2ccc3cccc(O)c3n2)c1	.	-	-	.	.	-
COc1ccc(NC(=S)NC(NC(=O)c2cccc3ccccc23)C(Cl)(Cl)Cl)c([N+](=O)[O-])c1 (centres undefined)	-	-	45µM	?	?	-
CC(=O)N1CCC2(CC1)OC(=O)C(C)=C2C(=O)Nc1ccccc1C(F)(F)F	-	.	-	-	-	.
CCCN1C(=O)C2(c3ccccc31)c1c(oc3ccc(F)cc3c1=O)C(=O)N2CCCOC(C)C (centres undefined)	-	.	-	-	-	.
Cc1cccc(N(Cc2cc3ccccc3[nH]c2=O)S(C)(=O)=O)c1	-	56.2µM	-	-	-	-
Cc1cccc(N2CCN(C(=O)c3cn(C4CCCCC4)c(=O)c4c3c3ccccc3n4C)CC2)c1C	-	.	-	?	-	.
CC1(OC(=O)c2cnc3ccccc3n2)C(=O)C=C2C=C(c3ccsc3)OC=C2C1=O (centres undefined)	-	-	.	-	-	-
COc1ccc(CC(=O)NNc2ncnc3c2cnn3C)cc1	-	-	25.1µM	-	-	-
Cc1nc(N2N=C(c3ccc(Cl)cc3)CC2c2ccco2)sc1C(=O)N(C)C (centres undefined)	-	25µM	-	?	-	-
CCCCN1CCCC1C(=O)Nc1c(C)cc(C)cc1C (centres undefined)	.	-	-[12.7 µM]	.	.	.
CCN(CC)S(=O)(=O)c1cc(NC(=O)C(C)N(C)CC(=O)Nc2c(C)cccc2C)ccc1C (centres undefined)	-	-	-	-	-	-
O=c1n(Cc2cc3c(cc2Cl)OCO3)c(=O)n2n1CC[C@H]1/C(=N\OCc3ccccc3)[C@H]3O[C@@H]3[C@@H](O)[C@@H]12	-[11.6 µM]	-	.	-[11.5 µM]	-[11.6 µM]	-
CCOC(=O)c1c(C)oc2c1c(C=NCCO)c(O)c1ccccc12	-	50µM	50µM	13µM	?	-65
O=C(O)c1cnccn1	-	?	8.91µM	-	-	-
O=c1[nH][nH]c2cc(=O)n(-c3ccc(Cl)cc3)nc12	-	-	40µM	?	-	-
Cc1ccccc1-c1nc(SCC(=O)NCc2ccc(F)cc2)c2c(=O)n(C)c(=O)n(C)c2n1	-	.	-	-	-	.
Cn1c(-c2cc3c(C(F)(F)F)nn(C)c3s2)n[nH]c1=S	-	?	32µM	-	-	-
